Inconclusive results are not listed. Values without a mark were called inactive. Calls come from the whole dose curve; as a rule, active = well fitted activation curve with a large enough effect; inconclusive = small, poorly fitted or top-dose-only effect; inactive = flat fitted curve, though single readings scatter.
Assay: Primary redox qHTS assay for identification of artifact compounds. (AID 1845223);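 note: 0% = DMSO and 100% = reference compound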
Settings: Amplex Red/HRP redox cycling with DTT, fluorescence; series mostly up to 53.8 µM; redox activity (% of DA3003): at the top concentration
Method in brief: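 Redox-cycling detection via DTT (250 uM final) oxidation coupled to Amplex Red (25 uM)/HRP (250 mU/mL) in HBSS. 15 min preincubation plus 30 min after DTT, room temperature. Ex/Em 525/598 nm; 4-parameter Hill fit against DMSO and 10 uM DA3003.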

SMILES	redox activity (% of DA3003)
CCOC(=O)c1cnn(-c2ccccc2)c1NC(=O)c1cc2nc(-c3ccco3)cc(C(F)(F)Cl)n2n1	-7.17%
CC(C)=C[C@@H]1[C@H](CO[C@@H]2O[C@H](CO)[C@@H](O)[C@H](O)[C@H]2O)C1(C)C	8.91%
CC(C)(O)c1ccn2c(-c3ccc(F)c(-c4ccc(F)cc4C#N)c3)cnc2c1F	22.2%
Cc1onc(-c2ccccc2)c1C(=O)N1CCN(c2ccc([N+](=O)[O-])cc2Cl)CC1	-5.69%
Cc1nc(Nc2ccc(F)cc2)nc(N2CCc3ccccc3C2C)c1C (centres undefined)	-5.04%
Cc1nc(N2CCN(C(=O)c3ccco3)CC2)c2c3c(sc2n1)CCCC3	11.3%
Cn1ncnc1[C@@H]1c2n[nH]c(=O)c3cc(F)cc(c23)N[C@H]1c1ccc(F)cc1	-9.94%
C=C1CCC2C(C)(C)CCCC2(C)C1CC/C(C)=C\CO (centres undefined)	-1.19%
O=C(Nc1ccc(N(Cc2ccsc2)C(=O)Cn2nnc3ccccc32)cc1)C1CC1	2.42%
CC(=O)OC1CCC2(C)C(CCC3(C)C2CC=C2C4C(C)C(C)CCC4(C)CCC23C)C1(C)C(=O)O (centres undefined)	-1.87% [at 25.6 µM]
CCOC(=O)c1cnc2ccc(-c3cncc(NS(=O)(=O)c4ccccc4)c3)cn12	-1.29%
COc1c(CCC(=O)O)cccc1O[C@@H]1O[C@H](CO)[C@@H](O)[C@H](O)[C@H]1O	-14.5%
OC(c1ccc(-c2ccc(CN3CCN(Cc4ccncc4)CC3)cc2)c(F)c1)(C(F)(F)F)C(F)(F)F	-2.53%
CCCCCCCOc1cc2c(cc1/C(C)=C/c1ccc(C(=O)O)cc1)C(C)(C)CCS2(=O)=O	14%
O=C(Nc1ccc(-c2ccnc(Nc3ccc(N4CCOCC4)cc3)n2)cc1)C1CCCN1 (centres undefined)	-2.02%
C=C1C(=O)OC2CC(C)=C(C(C)CCCOC(C)=O)C(OC(=O)CC(C)CC)C12 (centres undefined)	4.2% [at 25.6 µM]
C=C1C(=O)OC2C(OC(=O)C=C(C)C)C(C)=C3C(=O)C=C(C)C3C(O)C12 (centres undefined)	-10.1%
COc1ccc2[nH]c(=O)c3c(c2c1)OC(C)(C)C=C3	-10.1%
CCC(C)C1NC(=O)C(Cc2ccccc2)NC(=O)C(CCCCCC(=O)C(O)CO)NC(=O)C2CCCCN2C1=O (centres undefined)	0.863% [at 25.6 µM]
COc1cc(CCC2=NN=C(NC(=O)c3ccc(N4C[C@@H](C)N[C@@H](C)C4)cc3)C2)cc(OC)c1	7.04%
O=c1[nH]cnc2c([C@@H]3N[C@H](CO)[C@@H](O)[C@H]3O)c[nH]c12	0.194%
COc1ccc(CNCc2cccc3ccccc23)cc1	-4.3%
O=C(NC[C@H]1CN(c2ccc(N3CCOCC3=O)cc2)C(=O)O1)c1ccc(Cl)s1	-2.82%
C=C1C(=O)O[C@@H]2C(OC(=O)/C(C)=C\C)/C(C)=C\C(=O)/C=C(\C)C[C@H](O)[C@@H]12 (some centres undefined)	1.04%

— PubChem BioAssay (NCATS)
